High-throughput results (PubChem BioAssay)
Pf growth 48h: P. falciparum growth inhibition at 48 hours (one generation) | Potency, µM (titrated, usually from 28.7 µM), inactives show at the top dose activity change, negative = inhibition, hits mostly inhibitors | 310,000 compounds, 5.9% hits | P. falciparum luciferase growth in erythrocytes, 48 h; further: potency means the concentration at half of the fitted maximal effect
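Growth was read as firefly luciferase luminescence after a 48 h, 37 C, 5% CO2 exposure of compounds to reporter-bearing P. falciparum cultures (0.1% parasitemia, 2% hematocrit final) in Albumax-supplemented RPMI 1640.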
Pf growth 96h: P. falciparum growth inhibition at 96 hours | 320,000 compounds, 6.9% hits | P. falciparum luciferase reporter growth, 96 h | Potency, µM (doses to about 28.7 µM), without a hit: top-dose activity change, negative = inhibition, usual class: inhibitors; further: potency means the concentration at half of the fitted maximal effect
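Parasite growth measured via integrated firefly luciferase reporter in P. falciparum. Infected erythrocytes at 2% hematocrit, 0.05% parasitemia final were treated 96 hours at 37 C under 5% CO2, and luminescence was read.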
HCMV inh: blocks human cytomegalovirus replication; activity change, negative = inhibition, % at 57.5 µM; AID 1259415; 410,000 compounds, 4.5% hits; HFF cells, HCMV-luciferase reporter, 72 h; stronger effect = lower value; in the data active means activity change below about -60%; inconclusive means no clear call, values can overlap the other calls; inactive means above about -39%
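Screen run at 2 compound doses on HFFs infected with reporter HCMV, MOI 1 PFU/cell. Luciferase activity from cell lysates at 72 h post infection gave inhibition relative to buffer-only and Salinomycin wells.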
HCV inhibitor: inhibitors of hepatitis C virus infection. Huh7.5.1 HCVcc-Cre infection, luciferase reporter, 44 h. Potency, µM (top dose mostly 41.8 µM), without a hit: top-dose activity change, negative = inhibition, hits mostly inhibitors. 340,000 compounds, 3.4% hits; further: potency means the concentration at half of the fitted maximal effect
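Cells (1,000/well) were plated 4 h before compound, then infected with HCVcc-Cre virus (~0.5 moi). After 44 h further culture, infection was read as luciferase luminescence following a 15 min substrate incubation at room temperature.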
* marks the source's active call; other numbers are inactive results; ? = inconclusive; . = not tested or not shown. Compounds with a hit are over-represented: about 13% of the library has one in this group of screens. Unless noted, the call rests on the fitted dose curve; in most records, active means well fitted inhibition curve with a large enough effect; inconclusive means small, poorly fitted or top-dose-only effect, or another doubt; inactive means no such curve, though single readings can be large or run the other way. On the % scale 0 is the no-effect control and ±100 the full control effect.

SMILES	Pf growth 48h	Pf growth 96h	HCMV inh	HCV inhibitor
CCOC(=O)N1CCN(S(=O)(=O)c2ccc(C(=O)N(CCCN(C)C)c3nc4ccc(Cl)cc4s3)cc2)CC1	?	-0.6%	8.0	11.2µM*
CCc1nc(SCC(=O)N2c3ccccc3CC2C)c2c(C)c(C)sc2n1 (configuration not stated)	?	?	-37.7	12.6µM*
CCN(CC)S(=O)(=O)c1ccc(N2CCOCC2)c(NC(=O)c2cc(=O)[nH]c3ccccc23)c1	-18.9%	-21.9%	-18.2	3.4%
CC(C)(C)NCC(=Cc1ccccc1)C(=O)c1ccccc1	.	.	-97.6*	?
CC(=O)c1ccc(NC(=O)CSc2nnc3ccc(-c4ccc(Br)cc4)nn23)cc1	.	.	-16.6	.
O=C(Nc1cc(S(=O)(=O)N2CCOCC2)ccc1N1CCOCC1)c1ccc(S(=O)(=O)N2CCCCC2)cc1	11.7µM*	?	110.8	-22.3%
O=C(NC1CCCN(Cc2ccc(Cl)cc2)C1)c1c(F)cccc1F (configuration not stated)	42.9%	?	9.5	-28.3%
Cc1ccc(NC(=O)CSc2nc3c(oc4ccccc43)c(=O)n2-c2ccc(F)cc2)c(C)c1	.	.	5.8	.
Cc1ccc(C)c(CN2C(=O)c3ccccc3S(=O)c3ccc(C(=O)N(C)Cc4ccccc4)cc32)c1 (configuration not stated)	.	.	-22.6	.
Nc1ncnc2c1ccn2[C@@H]1O[C@H](CO)[C@@H](O)[C@H]1O	.	.	-106.3*	35.5µM*
COc1ccc(CN(Cc2ccco2)c2cnc(S(C)(=O)=O)nc2C(=O)Nc2ccc(F)cc2)cc1	.	.	4.2	.
Cc1ccc(N2CCN(C(=S)c3ccc(-c4cccc([N+](=O)[O-])c4)o3)CC2)cc1	-4.5%	-18.8%	-10.4	-17.2%
COc1cc(NC(=O)CN2CCCN(S(=O)(=O)c3ccc(F)cc3)CC2)cc(OC)c1	.	.	-3.8	.
COc1ccc(C(=O)NN=C2CCCC2)cc1OC	17.4%	?	-30.8	-3.2%
CC(C)CNC(=O)C1(C)CCCN1C(=O)c1cccnc1 (configuration not stated)	.	.	-7.7	.
N#Cc1c(NCCCO)nc(NCc2ccccc2)c2c1CCN(Cc1ccccc1)C2	?	10.4µM*	22.9	11.2µM*
Cc1ccc(C(=O)CSC2=C(C#N)C(c3ccco3)C3=C(CCCC3=O)N2)cc1 (configuration not stated)	?	-24.0%	-26.1	25.1µM*
COc1ccc(Nc2cc3[nH]c(-c4cccc(C(F)(F)F)c4)cc3cn2)cc1OC	.	.	-20.4	.
CCOC(=O)c1c(C)[nH]c(NC(=O)NNC(=O)c2ccccc2Cl)c1C	-10.6%	23.7%	-27.3	11.2µM*
COc1ccc(-c2cc(C(F)(F)F)nc(SCC(=O)Nc3ccc(O)cc3)n2)cc1OC	.	.	-19.9	.
CCOC(=O)c1sc2nc3n(c(=O)c2c1C)CCC(C)CC3 (configuration not stated)	.	-3.2%	-5.7	?
O=C1N/C(=C\c2ccccc2)c2ccccc21	122.5%	.	119.7	7.08µM*
O=C(CSc1nc2ccsc2c(=O)n1Cc1ccccc1)NCc1ccco1	?	.	14.6	8.91µM*
O=C(c1ccc(N2CCN(C(=O)c3ccc(F)cc3F)CC2)cc1)c1cccc(F)c1	?	10.4µM*	-35.5	11.2µM*
COC(=O)CN1C(=O)C(C)(C)c2cc(S(=O)(=O)Nc3ccc(C(C)C)cc3)ccc21	.	.	9.9	.
SMILES	Pf growth 48h	Pf growth 96h	HCMV inh	HCV inhibitor
O=C(Oc1ccc(OC(=O)c2ccco2)c(S(=O)(=O)c2ccc(Cl)cc2)c1)c1ccco1	4.2%	10.4µM*	36.7	2.3%
CC(=O)c1cccc(NC(=O)c2ccc3nc(C(C)C)oc3c2)c1	.	.	38.1	.
CC1CN(C(=O)c2cc(S(=O)(=O)N(C)c3ccc(F)cc3)ccc2Cl)CC(C)O1 (configuration not stated)	-19.9%	-12.8%	-28.6	10µM*
Nc1c(C(=O)Nc2cccc(F)c2)c2ccccn2c1C(=O)c1ccccc1	.	.	12.5	.
COc1cccc(CNC(=O)C2CCN(c3nc4ccc(Cl)cc4[nH]3)CC2)c1	.	.	0.0	.
COc1ccc(-c2csc(C(O)c3ccc(OC)cc3)n2)cc1 (configuration not stated)	.	.	-71.8*	.
Cc1nn(-c2ccccc2)c(C)c1NC(=O)COc1ccc([N+](=O)[O-])cc1	-8.6%	8.2%	-6.6	-21.8%
Cc1c2cnn(CC(=O)N3CCN(c4ccc(F)cc4)CC3)c(=O)c2c(C)n1Cc1ccc(F)cc1	.	.	-15.9	.
O=C(Nc1ccc(Br)cc1)Nc1ccccc1Cl	61.9%	-55.6%	3.7	?
COc1ccc(-c2c(-c3ccc(O)cc3O)n[nH]c2C(F)(F)F)cc1	?	-2.6%	-7.2	?
CNc1ncnc2c1ncn2[C@H]1CN(Cc2ccco2)C[C@@H](CO)O1	.	.	-25.8	.
COC(=O)c1cc2sc(C)cc2n1CC(=O)Nc1ccc(C)cc1Cl	.	.	-23.9	.
Cc1oc(-c2ccccc2F)nc1CS(=O)(=O)CC(=O)N1CCN(Cc2ccccc2)CC1	-24.5%	?	-20.2	?
CCC(C)NC(=O)c1ccc2c(c1)nc1n2CCCCC1 (configuration not stated)	.	.	27.4	.
CC(NC(=O)CC12CC3CC(CC(C3)C1)C2)C(=O)O (configuration not stated)	6.8%	9.28µM*	7.0	5.9%
CC(=O)C1=C(C)N(Cc2ccc(Br)cc2)C(=S)NC1c1cccc(Cl)c1 (configuration not stated)	.	.	-13.0	.
CCN(C(=O)Cn1nc(Cc2ccncc2)c2ccccc2c1=O)c1cccc(Cl)c1	.	.	-34.8	.
Cc1cccc(NC(=O)Nc2nnc([C@H]3C[C@H](O)[C@@H](CO)O3)s2)c1	.	.	-2.6	.
COC(=O)c1c(-c2ccc(Cl)cc2)noc1N1CCN(c2ccc(F)cc2)CC1	.	.	7.1	.
O=C(Nc1ccccc1Cl)c1cc(S(=O)(=O)N2CCCCC2)ccc1N1CCOCC1	9.28µM*	5.86µM*	0.7	?
Cc1cccc(N(CC(=O)O)CC(=O)O)c1	-13.2%	13.1µM*	7.4	39.7%
Cn1cc(S(=O)(=O)N2CCOCC2)cc1C(=O)Nc1cccc(C#N)c1	.	.	24.8	.
CCOC(=O)c1cnc(SCc2nc(N)nc(Nc3ccccc3)n2)nc1N	-8.1%	17.4%	-81.8*	?
CNC(=O)Nc1cc(C(F)(F)F)cc(C(F)(F)F)c1	136.5%	?	6.5	5.0%
COc1ccccc1NC(=O)Cn1c(=O)n(Cc2nc(C)no2)c(=O)c2cc3c(cc21)OCO3	.	.	-2.1	.
